# Tests used:
# [1] = biological target: G protein-coupled receptor kinase 6 (Homo sapiens) (UniProt P43250); conditions: at 10 µM
# [2] = biological target: T1, Rhodopsin kinase GRK7 (Homo sapiens) (UniProt Q8WTQ7); conditions: at 1 µM
# T1 sequence (whole entry): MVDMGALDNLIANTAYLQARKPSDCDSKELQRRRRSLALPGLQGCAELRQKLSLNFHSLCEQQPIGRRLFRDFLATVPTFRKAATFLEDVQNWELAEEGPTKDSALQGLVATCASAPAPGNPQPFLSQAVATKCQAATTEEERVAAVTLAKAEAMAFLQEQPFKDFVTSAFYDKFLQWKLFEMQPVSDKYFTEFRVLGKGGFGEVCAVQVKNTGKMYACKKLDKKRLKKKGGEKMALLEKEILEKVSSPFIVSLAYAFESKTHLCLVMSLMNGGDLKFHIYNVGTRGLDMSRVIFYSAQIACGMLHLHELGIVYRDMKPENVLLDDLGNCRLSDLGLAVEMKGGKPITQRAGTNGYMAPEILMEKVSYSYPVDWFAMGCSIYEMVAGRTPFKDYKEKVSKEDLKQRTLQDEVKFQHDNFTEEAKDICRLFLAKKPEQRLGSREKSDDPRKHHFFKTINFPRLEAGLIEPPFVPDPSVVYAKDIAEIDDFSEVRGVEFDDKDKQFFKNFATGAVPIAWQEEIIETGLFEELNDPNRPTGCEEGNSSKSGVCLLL
# [3] = biological target: T1, Rhodopsin kinase GRK7 (Homo sapiens); conditions: at 10 µM
# [4] = biological target: Glycogen synthase kinase-3 alpha (Homo sapiens) (UniProt P49840); conditions: at 1 µM
# Sequence of Glycogen synthase kinase-3 alpha (Homo sapiens) (P49840 2-483 limits assumed): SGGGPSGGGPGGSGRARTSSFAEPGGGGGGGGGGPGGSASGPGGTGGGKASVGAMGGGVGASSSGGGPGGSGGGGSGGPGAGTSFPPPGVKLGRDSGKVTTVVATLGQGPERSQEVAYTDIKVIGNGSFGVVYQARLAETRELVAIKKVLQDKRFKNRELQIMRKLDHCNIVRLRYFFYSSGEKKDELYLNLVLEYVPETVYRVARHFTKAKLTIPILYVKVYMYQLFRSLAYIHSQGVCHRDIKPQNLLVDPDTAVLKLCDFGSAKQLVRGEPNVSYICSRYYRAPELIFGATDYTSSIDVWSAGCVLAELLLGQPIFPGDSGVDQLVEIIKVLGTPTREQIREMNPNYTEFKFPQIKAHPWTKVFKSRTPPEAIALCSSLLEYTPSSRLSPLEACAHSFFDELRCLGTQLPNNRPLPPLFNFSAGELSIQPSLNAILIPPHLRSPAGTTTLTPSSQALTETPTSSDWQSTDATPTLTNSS
# [5] = biological target: Glycogen synthase kinase-3 alpha (Homo sapiens) (UniProt P49840); conditions: at 10 µM
# [6] = biological target: Glycogen synthase kinase-3 beta (Homo sapiens) (UniProt P49841); conditions: at 1 µM
# Sequence of Glycogen synthase kinase-3 beta (Homo sapiens) (P49841 whole entry, looked up): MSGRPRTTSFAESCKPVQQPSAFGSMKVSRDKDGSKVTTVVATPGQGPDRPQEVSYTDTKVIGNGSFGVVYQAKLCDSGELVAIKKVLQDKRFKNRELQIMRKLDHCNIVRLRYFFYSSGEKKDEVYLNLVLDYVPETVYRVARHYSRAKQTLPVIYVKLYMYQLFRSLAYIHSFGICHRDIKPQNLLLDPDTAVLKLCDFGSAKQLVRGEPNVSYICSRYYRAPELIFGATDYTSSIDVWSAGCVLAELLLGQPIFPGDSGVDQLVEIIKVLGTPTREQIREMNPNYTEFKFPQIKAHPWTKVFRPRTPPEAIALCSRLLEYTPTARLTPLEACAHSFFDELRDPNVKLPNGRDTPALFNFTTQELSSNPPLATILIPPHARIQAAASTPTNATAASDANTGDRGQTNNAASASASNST
# [7] = biological target: Glycogen synthase kinase-3 beta (Homo sapiens) (UniProt P49841); conditions: at 10 µM
# [8] = biological target: Homeodomain-interacting protein kinase 1 (Homo sapiens) (UniProt Q86Z02); conditions: at 1 µM
# Sequence of Homeodomain-interacting protein kinase 1 (Homo sapiens) (Q86Z02 whole entry, looked up): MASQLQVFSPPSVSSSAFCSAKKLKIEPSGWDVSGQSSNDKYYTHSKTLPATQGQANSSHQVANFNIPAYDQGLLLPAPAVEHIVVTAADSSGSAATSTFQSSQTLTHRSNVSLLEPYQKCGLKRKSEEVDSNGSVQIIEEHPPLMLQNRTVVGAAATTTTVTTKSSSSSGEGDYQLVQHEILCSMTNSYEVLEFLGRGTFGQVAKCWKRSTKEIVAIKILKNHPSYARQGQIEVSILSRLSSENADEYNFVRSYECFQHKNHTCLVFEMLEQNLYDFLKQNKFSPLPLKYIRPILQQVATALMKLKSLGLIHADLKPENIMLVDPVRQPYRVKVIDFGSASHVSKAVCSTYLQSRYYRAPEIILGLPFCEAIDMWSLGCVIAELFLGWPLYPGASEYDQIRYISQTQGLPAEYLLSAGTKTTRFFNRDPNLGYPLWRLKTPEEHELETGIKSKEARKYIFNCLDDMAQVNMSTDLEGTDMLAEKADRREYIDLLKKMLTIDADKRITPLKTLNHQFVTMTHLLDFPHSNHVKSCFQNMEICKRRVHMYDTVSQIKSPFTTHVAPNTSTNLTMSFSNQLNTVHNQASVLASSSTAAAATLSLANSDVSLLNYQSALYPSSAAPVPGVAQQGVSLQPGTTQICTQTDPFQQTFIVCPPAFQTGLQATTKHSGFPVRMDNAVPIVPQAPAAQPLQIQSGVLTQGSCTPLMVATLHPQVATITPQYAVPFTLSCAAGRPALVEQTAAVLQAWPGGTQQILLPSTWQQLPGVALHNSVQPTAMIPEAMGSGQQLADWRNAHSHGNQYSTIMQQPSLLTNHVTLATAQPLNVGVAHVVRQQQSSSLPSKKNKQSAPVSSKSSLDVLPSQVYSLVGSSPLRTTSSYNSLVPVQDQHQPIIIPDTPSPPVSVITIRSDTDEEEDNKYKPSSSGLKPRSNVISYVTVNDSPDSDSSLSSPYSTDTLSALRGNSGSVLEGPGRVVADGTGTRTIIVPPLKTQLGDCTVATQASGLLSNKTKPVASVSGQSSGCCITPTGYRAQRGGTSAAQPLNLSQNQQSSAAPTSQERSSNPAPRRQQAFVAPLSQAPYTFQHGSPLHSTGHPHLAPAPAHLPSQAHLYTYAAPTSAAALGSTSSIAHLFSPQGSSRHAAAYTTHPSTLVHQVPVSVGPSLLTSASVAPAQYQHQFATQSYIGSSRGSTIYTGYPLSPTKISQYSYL
# [9] = biological target: Homeodomain-interacting protein kinase 1 (Homo sapiens) (UniProt Q86Z02); conditions: at 10 µM
# [10] = biological target: Homeodomain-interacting protein kinase 2 (Homo sapiens) (UniProt Q9H2X6); conditions: at 1 µM
# Sequence of Homeodomain-interacting protein kinase 2 (Homo sapiens) (Q9H2X6 whole entry, looked up): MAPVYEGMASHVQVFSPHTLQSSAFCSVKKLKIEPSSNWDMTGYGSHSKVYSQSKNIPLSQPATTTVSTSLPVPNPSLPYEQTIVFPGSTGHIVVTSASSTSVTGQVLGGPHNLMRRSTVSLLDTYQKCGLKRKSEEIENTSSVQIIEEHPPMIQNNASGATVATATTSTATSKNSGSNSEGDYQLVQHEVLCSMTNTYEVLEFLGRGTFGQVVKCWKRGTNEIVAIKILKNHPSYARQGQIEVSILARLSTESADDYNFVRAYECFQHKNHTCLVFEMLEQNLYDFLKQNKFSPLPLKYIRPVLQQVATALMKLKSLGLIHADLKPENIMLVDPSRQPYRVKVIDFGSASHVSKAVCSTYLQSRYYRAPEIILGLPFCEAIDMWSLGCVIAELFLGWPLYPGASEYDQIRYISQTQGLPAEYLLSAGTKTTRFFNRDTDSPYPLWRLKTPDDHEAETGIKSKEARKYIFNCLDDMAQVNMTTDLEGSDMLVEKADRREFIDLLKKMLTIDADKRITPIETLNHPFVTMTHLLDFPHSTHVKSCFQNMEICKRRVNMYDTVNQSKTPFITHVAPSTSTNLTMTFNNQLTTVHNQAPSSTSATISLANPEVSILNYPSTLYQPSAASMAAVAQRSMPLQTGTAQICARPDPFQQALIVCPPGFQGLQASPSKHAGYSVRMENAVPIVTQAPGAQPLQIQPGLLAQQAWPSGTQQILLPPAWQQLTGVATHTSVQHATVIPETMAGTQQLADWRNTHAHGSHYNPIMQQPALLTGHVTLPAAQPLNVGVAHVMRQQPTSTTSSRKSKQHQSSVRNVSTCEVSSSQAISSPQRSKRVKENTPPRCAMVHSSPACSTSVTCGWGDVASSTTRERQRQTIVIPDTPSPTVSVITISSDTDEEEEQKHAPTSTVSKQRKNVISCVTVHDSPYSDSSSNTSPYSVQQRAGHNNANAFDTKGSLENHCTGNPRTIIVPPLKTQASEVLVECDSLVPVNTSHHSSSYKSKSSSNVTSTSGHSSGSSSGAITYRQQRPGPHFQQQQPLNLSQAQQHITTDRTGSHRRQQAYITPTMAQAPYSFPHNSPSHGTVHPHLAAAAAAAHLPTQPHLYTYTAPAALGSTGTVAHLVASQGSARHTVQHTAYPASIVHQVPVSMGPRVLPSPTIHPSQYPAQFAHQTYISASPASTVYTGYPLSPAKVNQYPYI
# Sequence of G protein-coupled receptor kinase 6 (Homo sapiens) (P43250 whole entry, looked up): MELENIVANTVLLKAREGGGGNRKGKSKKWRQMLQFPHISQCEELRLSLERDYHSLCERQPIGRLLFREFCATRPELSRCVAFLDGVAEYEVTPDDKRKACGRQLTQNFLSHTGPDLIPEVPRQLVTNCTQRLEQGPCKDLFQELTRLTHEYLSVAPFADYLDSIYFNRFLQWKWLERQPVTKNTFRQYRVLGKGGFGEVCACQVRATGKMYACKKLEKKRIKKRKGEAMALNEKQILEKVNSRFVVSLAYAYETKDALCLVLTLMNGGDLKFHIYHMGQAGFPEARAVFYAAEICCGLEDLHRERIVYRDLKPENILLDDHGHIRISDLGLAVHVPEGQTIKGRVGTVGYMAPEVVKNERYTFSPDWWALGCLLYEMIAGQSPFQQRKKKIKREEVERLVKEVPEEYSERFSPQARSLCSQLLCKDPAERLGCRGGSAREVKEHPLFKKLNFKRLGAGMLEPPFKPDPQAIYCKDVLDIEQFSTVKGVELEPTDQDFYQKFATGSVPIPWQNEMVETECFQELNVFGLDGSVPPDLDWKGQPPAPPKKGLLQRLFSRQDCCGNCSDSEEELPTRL
Structure (SMILES),residual activity [1] [%],residual activity [2] [%],residual activity [3] [%],residual activity [4] [%],residual activity [5] [%],residual activity [6] [%],residual activity [7] [%],residual activity [8] [%],residual activity [9] [%],residual activity [10] [%]
COc1cc2ncnc(Nc3ccc(OCc4ccccc4)cc3)c2cc1OC,97,105,99,100,160,104,119,102,105,104
O=c1[nH]c2ccccc2n1C1CCN(Cc2ccc(-c3nc4cc5[nH]cnc5cc4nc3-c3ccccc3)cc2)CC1,94,110,94,112,123,108,106,101,98,98
O=C1Nc2ccc3ncsc3c2/C1=C/c1c[nH]cn1,60,63,20,4,1,4,0,64,26,32
N/C(=N\[N+](=O)[O-])N/N=C\c1ccc(-c2cccc([N+](=O)[O-])c2)o1,94,100,91,99,78,,97,99,100,82
c1cc(-c2cnn3cc(-c4ccc(OCCN5CCCCC5)cc4)cnc23)ccn1,,,,100,76,,,85,34,62
CCc1nc(-c2ccc(OC)cc2)[nH]c1-c1ccncc1,,,,106,,114,115,,,
CN[C@@H]1C[C@H]2O[C@@](C)([C@@H]1OC)n1c3ccccc3c3c4c(c5c6ccccc6n2c5c31)C(=O)NC4,,,,,,,,87,,
COc1ccc2c(c[n+](C)c3c4cc5c(cc4ccc23)OCO5)c1OC,93,99,91,126,,97,83,,,
COC(=O)[C@@]1(O)C[C@H]2O[C@]1(C)n1c3ccccc3c3c4c(c5c6ccccc6n2c5c31)C(=O)NC4,5,4,4,14,3,29,10,78,15,22
C[S+]([O-])c1ccc(-c2nc(-c3ccc(F)cc3)c(-c3ccncc3)[nH]2)cc1 (configuration not stated),102,109,108,86,49,,34,102,97,110
O=C1NC(=O)c2c1c1c3ccccc3n3c1c1c2c2ccccc2n1C1CCC3O1,,,,15,3,40,23,,,42
CC(C)(C)c1cc(C=C(C#N)C#N)cc(Br)c1O,104,113,102,117,74,106,96,107,104,101
CC(C)[C@H](CO)Nc1nc(Nc2cccc(Cl)c2)c2ncn(C(C)C)c2n1,,95,44,,,134,57,97,49,88
COc1ccc2c(c1)/C(=C/c1cnc[nH]1)C(=O)N2,76,,42,,,42,4,,52,
O=C1c2ccccc2-c2nc3nnnn3nc21,,,,101,120,115,101,,,
CCn1cnc2c(Nc3cccc(Cl)c3)nc(N[C@@H]3CCCC[C@@H]3N)nc21,68,74,24,123,119,132,136,,81,85
COc1cc(OC)c(/C=C2\C(=O)Nc3ccccc32)c(OC)c1,91,95,84,105,95,132,106,102,98,104
O=[N+]([O-])/C=C/c1ccc2c(c1)OCO2,89,103,86,125,113,,74,96,112,93

# — ChEMBL document CHEMBL2218924, “A broad activity screen in support of a chemogenomic map for kinase signalling research and drug discovery” (Biochem J, 2013)
